Assay results taken from paper PMC5540273 (PLoS ONE, 2017).
Values joined by “and” are separate entries in the source; they are usually repeats but may differ in a detail not shown here. Equal entries are not always repeated. Where two headings read alike, the source gives them in different places.

How the values were obtained:
Settings in all cases: n = 1
AAK1 = test system: AAK1
ABL1-nonphosphorylated = test system: ABL1-nonphosphorylated
ABL1-phosphorylated = test system: ABL1-phosphorylated
ABL2 = test system: ABL2
ACVR1B = test system: ACVR1B
ACVR1 = test system: ACVR1
ACVR2A = test system: ACVR2A
[1] = concentration: 1 μM, replicates: in singlicate
[2] = concentration: 1 μM,replicates: in singlicate, 1 µM
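Note: KINOMEscan kinase panel screen.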

SMILES: Cl.Oc1ccc(-c2nc(-c3ccccc3)[nH]c2-c2ccncc2)cc1 [SB-428218]
- %Inh (AAK1; [1]): 7%
- %Inh (ABL1-nonphosphorylated; [1]): 72%
- %Inh (ABL1-phosphorylated; [1]): 56%
- %Inh (ABL2; [1]): 30%
- %Inh (ACVR1B; [1]): 0%
- %Inh (ACVR1; [1]): 7%
- %Inh (ACVR2A; [1]): 0%

SMILES: COc1cccc(NC(=O)NC2CCN(c3ccnc(Nc4ccc(F)cc4)n3)C2)c1 (stereo not shown) [GSK1379721]
- %Inh (AAK1; [1]): 5%
- %Inh (ABL1-nonphosphorylated; [1]): 0%
- %Inh (ABL1-phosphorylated; [1]): 0%
- %Inh (ABL2; [1]): 0%
- %Inh (ACVR1B; [1]): 0%
- %Inh (ACVR1; [1]): 0%
- %Inh (ACVR2A; [1]): 100%

SMILES: COc1ccc(C2=C(Nc3cccc(C(=O)O)c3)C(=O)NC2=O)cc1 [SB-390765]
- %Inh (AAK1; [1]): 4%
- %Inh (ABL1-nonphosphorylated; [1]): 35%
- %Inh (ABL1-phosphorylated; [1]): 0%
- %Inh (ABL2; [1]): 1%
- %Inh (ACVR1B; [1]): 7%
- %Inh (ACVR1; [1]): 100%
- %Inh (ACVR2A; [1]): 0%

SMILES: COc1ccc(Nc2nccc(NCCNC(=O)Nc3ccccc3F)n2)cc1 [GSK1379901]
- %Inh (AAK1; [1]): 80%
- %Inh (ABL1-nonphosphorylated; [1]): 0%
- %Inh (ABL1-phosphorylated; [1]): 1%
- %Inh (ABL2; [1]): 0%
- %Inh (ACVR1B; [1]): 0%
- %Inh (ACVR1; [1]): 21%
- %Inh (ACVR2A; [1]): 0%

SMILES: O=S(=O)(c1ccc(-c2ccnc3[nH]ccc23)cc1)N1CCCC1 [GSK846226]
- %Inh (AAK1; [1]): 60%
- %Inh (ABL1-nonphosphorylated; [1]): 0%
- %Inh (ABL1-phosphorylated; [1]): 0%
- %Inh (ABL2; [1]): 0%
- %Inh (ACVR1B; [1]): 0%
- %Inh (ACVR1; [1]): 24%
- %Inh (ACVR2A; [1]): 0%

SMILES: Cc1cccc(-c2nc(Nc3ccc4[nH]ncc4c3)c3ccccc3n2)n1 [GW857175]
- %Inh (AAK1; [1]): 0%
- %Inh (ABL1-nonphosphorylated; [1]): 19%
- %Inh (ABL1-phosphorylated; [1]): 14%
- %Inh (ABL2; [1]): 3%
- %Inh (ACVR1B; [1]): 100%
- %Inh (ACVR1; [1]): 0%
- %Inh (ACVR2A; [1]): 0%

SMILES: Cc1c(O)cccc1Nc1ccnc2ccc(C(F)(F)F)cc12.Cl [GW466413]
- %Inh (AAK1; [1]): 0%
- %Inh (ABL1-nonphosphorylated; [1]): 42%
- %Inh (ABL1-phosphorylated; [1]): 70%
- %Inh (ABL2; [1]): 43%
- %Inh (ACVR1B; [1]): 0%
- %Inh (ACVR1; [1]): 73%
- %Inh (ACVR2A; [1]): 13%

SMILES: Cc1cccc(-c2nc(C)cc(Nc3ccncc3)n2)n1 [GSK257997]
- %Inh (AAK1; [1]): 99.8%
- %Inh (ABL1-nonphosphorylated; [1]): 0%
- %Inh (ABL1-phosphorylated; [1]): 0%
- %Inh (ABL2; [1]): 6%
- %Inh (ACVR1B; [1]): 78%
- %Inh (ACVR1; [1]): 15%
- %Inh (ACVR2A; [1]): 0%

SMILES: Cn1ccc2ncnc(Oc3ccc(Nc4nc5ccccc5[nH]4)cc3)c21
- %Inh (AAK1; [1]): 21%
- %Inh (ABL1-nonphosphorylated; [1]): 45%
- %Inh (ABL1-phosphorylated; [1]): 2%
- %Inh (ABL2; [1]): 4%
- %Inh (ACVR1B; [1]): 0%
- %Inh (ACVR1; [1]): 0%
- %Inh (ACVR2A; [1]): 10%

SMILES: CSc1nn2c(=O)cc(N3CCOCC3)nc2n1Cc1cccc(C(F)(F)F)c1C [GSK2363608]
- %Inh (AAK1; [2]): 3% and 25%
- %Inh (ABL1-nonphosphorylated; [1]): 0%
- %Inh (ABL1-phosphorylated; [1]): 0%
- %Inh (ABL2; [2]): 5% and 17%
- %Inh (ACVR1B; [1]): 0%
- %Inh (ACVR1; [2]): 0% and 14%
- %Inh (ACVR2A; [1]): 0%

SMILES: Cc1cc(N2Cc3ccccc3C2)nc(Nc2ccc(S(=O)(=O)N3CCOCC3)cc2)n1.Cl [GSK1669917]
- %Inh (AAK1; [1]): 1%
- %Inh (ABL1-nonphosphorylated; [1]): 0%
- %Inh (ABL1-phosphorylated; [1]): 0%
- %Inh (ABL2; [1]): 0%
- %Inh (ACVR1B; [1]): 0%
- %Inh (ACVR1; [1]): 2%
- %Inh (ACVR2A; [1]): 0%

SMILES: Cc1ccc(NC(=O)Nc2cccc(C(F)(F)F)c2)cc1 [GSK955403]
- %Inh (AAK1; 1 µM): 26%
- %Inh (ABL1-nonphosphorylated; 1 µM): 49%
- %Inh (ABL1-phosphorylated; 1 µM): 23%
- %Inh (ABL2; 1 µM): 3%
- %Inh (ACVR1B; 1 µM): 85%
- %Inh (ACVR1; 1 µM): 10%
- %Inh (ACVR2A; 1 µM): 2%

SMILES: Cc1cc(NCC(c2ccccc2)c2ccccc2)nc(NCc2ccc(C(F)(F)F)cc2)n1 [GW497681]
- %Inh (AAK1; [1]): 0%
- %Inh (ABL1-nonphosphorylated; [1]): 0%
- %Inh (ABL1-phosphorylated; [1]): 0%
- %Inh (ABL2; [1]): 0%
- %Inh (ACVR1B; [1]): 0%
- %Inh (ACVR1; [1]): 0%
- %Inh (ACVR2A; [1]): 0%

SMILES: Nc1nc(-c2nccs2)c(-c2ccnc3ccccc23)s1 [GW693542]
- %Inh (AAK1; [1]): 8%
- %Inh (ABL1-nonphosphorylated; [1]): 0%
- %Inh (ABL1-phosphorylated; [1]): 6%
- %Inh (ABL2; [1]): 15%
- %Inh (ACVR1B; [1]): 14%
- %Inh (ACVR1; [1]): 10%
- %Inh (ACVR2A; [1]): 0%

SMILES: Cc1cccc(-c2nc(Nc3ccncc3)c3ccccc3n2)n1 [GW855857]
- %Inh (AAK1; [1]): 2%
- %Inh (ABL1-nonphosphorylated; [1]): 39%
- %Inh (ABL1-phosphorylated; [1]): 28%
- %Inh (ABL2; [1]): 22%
- %Inh (ACVR1B; [1]): 94.3%
- %Inh (ACVR1; [1]): 15%
- %Inh (ACVR2A; [1]): 24%

SMILES: O=C1NC(=O)C(N2CCc3ccccc32)=C1c1ccccc1Cl [SB-373598]
- %Inh (AAK1; [1]): 7%
- %Inh (ABL1-nonphosphorylated; [1]): 12%
- %Inh (ABL1-phosphorylated; [1]): 97.7%
- %Inh (ABL2; [1]): 15%
- %Inh (ACVR1B; [1]): 35%
- %Inh (ACVR1; [1]): 27%
- %Inh (ACVR2A; [1]): 25%

SMILES: COC(=O)c1c(-c2ccccc2)c2cc(C(=O)O)ccc2c(=O)n1Cc1ccccc1
- %Inh (AAK1; [1]): 3%
- %Inh (ABL1-nonphosphorylated; [1]): 77%
- %Inh (ABL1-phosphorylated; [1]): 7%
- %Inh (ABL2; [1]): 7%
- %Inh (ACVR1B; [1]): 9%
- %Inh (ACVR1; [1]): 0%
- %Inh (ACVR2A; [1]): 36%

SMILES: CC(=O)Nc1nc2cnc(Nc3cc(NC(=O)c4cccc(CCC#N)c4)ccc3C)nc2s1
- %Inh (AAK1; [1]): 6%
- %Inh (ABL1-nonphosphorylated; [1]): 94.8%
- %Inh (ABL1-phosphorylated; [1]): 29%
- %Inh (ABL2; [1]): 29%
- %Inh (ACVR1B; [1]): 0%
- %Inh (ACVR1; [1]): 0%
- %Inh (ACVR2A; [1]): 0%

SMILES: Clc1cc(Cl)cc(Nc2ccnc(Nc3cc(Cl)cc(Cl)c3)n2)c1 [GSK175726]
- %Inh (AAK1; [1]): 0%
- %Inh (ABL1-nonphosphorylated; [1]): 68%
- %Inh (ABL1-phosphorylated; [1]): 51%
- %Inh (ABL2; [1]): 29%
- %Inh (ACVR1B; [1]): 28%
- %Inh (ACVR1; [1]): 58%
- %Inh (ACVR2A; [1]): 0%
